Laboratory results published in ChEMBL document CHEMBL1961873, “Compounds: GSK PKIS; Assays: Nanosyn kinase panel” (2012).

biological target: T1, Testis-specific serine/threonine-protein kinase 1 (Homo sapiens) (UniProt Q9BXA7); details: at 0.1 µM
T1 sequence (whole entry): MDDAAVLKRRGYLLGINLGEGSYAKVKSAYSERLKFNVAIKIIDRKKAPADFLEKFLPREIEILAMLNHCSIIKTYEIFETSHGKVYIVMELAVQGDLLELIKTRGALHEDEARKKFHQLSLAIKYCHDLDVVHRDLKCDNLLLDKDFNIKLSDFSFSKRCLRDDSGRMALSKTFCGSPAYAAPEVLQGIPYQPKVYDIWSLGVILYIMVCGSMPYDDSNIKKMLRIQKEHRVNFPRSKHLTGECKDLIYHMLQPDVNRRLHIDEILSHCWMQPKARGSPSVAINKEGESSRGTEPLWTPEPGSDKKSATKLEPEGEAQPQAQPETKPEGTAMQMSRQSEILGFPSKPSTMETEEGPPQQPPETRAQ

| Compound | inhibition [%] |
| --- | --- |
| CCCN(CCS(C)(=O)=O)Cc1ccc(-c2ccc3ncnc(Nc4ccc(OCc5cccc(F)c5)c(Cl)c4)c3c2)o1 | 2.58 |
| CCn1c(-c2nonc2N)nc2c(C#CC(C)(C)O)ncc(OC3CCNCC3)c21 | 20.7 |
| CCn1c(-c2nonc2N)nc2c(C#CC(C)(C)O)nc(OC[C@H](N)c3ccccc3)cc21 | 7.96 |
| CC(=O)Nc1cccc(C#Cc2cncnc2Nc2ccc(OCc3cccc(F)c3)c(Cl)c2)c1 | 1.34 |
| Cc1ccc(O)cc1Nc1ccnc2cc(-c3ccccn3)ccc12 | 3.87 |
| CCn1c(-c2nonc2N)nc2cnc(Oc3cccc(NC(=O)c4ccc(N(C)C)cc4)c3)cc21 | 10.9 |
| NC(=O)c1sc(-n2cnc3ccc(C(F)(F)F)cc32)cc1OCc1ccccc1Br | 3.44 |
| CCc1nn2ncccc2c1-c1ccnc(NC2CC2)n1 | 1.98 |
| N#Cc1c(NC(=O)CN2CCOCC2)sc2c1CCCC2 | -0.56 |
| CN(C)CCOc1ccc(-c2nc(-c3ccncc3)c(-c3ccc4c(c3)CC/C4=N\O)[nH]2)cc1 | 1.85 |
| CCOc1ccc2c(-c3ccnc(Nc4cccc(C(F)(F)F)c4)n3)cnn2n1 | 2.69 |
| COc1cccc(-c2c[nH]c3c(N/N=C/c4ccncc4)ncnc23)c1 | 1.82 |
| c1cc(-c2cnn3nc(N4CCOCC4)ccc23)nc(NC2CC2)n1 | 2.66 |
| CNC(=O)c1cncc(/C=C/c2ccccc2Cl)c1 | 0.22 |
| c1ccc(-c2nc3n(c2-c2ccc4c(c2)OCO4)CCC3)nc1 | 0.83 |
| Fc1cccc(COc2ccc(Nc3ncnc4sc(-c5ccco5)cc34)cc2Cl)c1 | 2.79 |
| CC(C)(CO)CNC(=O)c1ccc2c(c1)/C(=N/Nc1ccc(S(N)(=O)=O)cc1)C(=O)N2 | 0.17 |

| Compound | inhibition [%] |
| --- | --- |
| COc1ccc(-c2cc(-c3c[nH]nc3-c3ccccn3)ccn2)cc1 | 3.33 |
| CC(=O)NCc1cccc(C#Cc2cncnc2Nc2ccc(OCc3cccc(F)c3)c(Cl)c2)c1 | 1.79 |
| COc1ccc(CNC(=O)c2ccc(-c3cc(-c4nnc(C)o4)ccc3C)cc2)cc1 | 3.31 |
| O=S(=O)(CCNCc1ccc(-c2ccc3ncnc(Nc4ccc(OCc5cccc(F)c5)c(Cl)c4)c3c2)o1)c1ccccc1 | 4.61 |
| Nc1nc(-c2cccc(Cl)c2)c(-c2ccc3ncccc3n2)s1 | 7.29 |
| CS(=O)(=O)CCNCc1ccc(-c2ccc3ncnc(Nc4ccc(OCc5ccccc5)c(C(F)(F)F)c4)c3c2)o1 | 3.83 |
| CCN(CC)S(=O)(=O)c1ccc(OC)c(Nc2ncc(-c3ccccc3)o2)c1 | 0.3 |
| CS(=O)(=O)CCNCc1coc(-c2ccc3ncnc(Nc4ccc(OCc5ccccc5)cc4)c3c2)c1 | 1.84 |
| CCN1CCC(CC(=O)Nc2n[nH]c3nnc(-c4cccc(F)c4F)cc23)CC1 | 2.14 |
| CN1CCC(n2cnc(-c3ccc(F)cc3)c2-c2ccnc(Nc3ccccc3)n2)CC1 | 3.05 |
| CCNC(=O)O[C@H]1CN[C@H](C#Cc2cc3ncnc(Nc4ccc(OCc5cccc(F)c5)c(Cl)c4)c3s2)C1 | 2.93 |
| Clc1ccc(-c2nn3ncccc3c2-c2ccnc(Nc3ccccc3)n2)cc1 | 0.84 |
| Cc1cccc2c1NC(=O)/C2=N\Nc1ccc(S(N)(=O)=O)cc1 | 1.83 |
| COc1cc(/C=N/Nc2ncnc3[nH]ncc23)ccc1O | 4.57 |
| COc1cccc(-n2ncc3c(N/N=C/c4ccc(F)cc4)ncnc32)c1 | 3.31 |
| COc1cc(N2CCN(C(C)C)CC2)ccc1Nc1nc(Nc2ccc(F)cc2C(N)=O)c2cc[nH]c2n1 | 82.8 |

biological target: T1, Testis-specific serine/threonine-protein kinase 1 (Homo sapiens); details: at 1 µM

| Compound | inhibition [%] |
| --- | --- |
| CCCN(CCS(C)(=O)=O)Cc1ccc(-c2ccc3ncnc(Nc4ccc(OCc5cccc(F)c5)c(Cl)c4)c3c2)o1 | 1.44 |
| CCn1c(-c2nonc2N)nc2c(C#CC(C)(C)O)ncc(OC3CCNCC3)c21 | 71.4 |
| CCn1c(-c2nonc2N)nc2c(C#CC(C)(C)O)nc(OC[C@H](N)c3ccccc3)cc21 | 44.1 |
| CC(=O)Nc1cccc(C#Cc2cncnc2Nc2ccc(OCc3cccc(F)c3)c(Cl)c2)c1 | 0.24 |
| Cc1ccc(O)cc1Nc1ccnc2cc(-c3ccccn3)ccc12 | 3.16 |
| CCn1c(-c2nonc2N)nc2cnc(Oc3cccc(NC(=O)c4ccc(N(C)C)cc4)c3)cc21 | 52.2 |
| NC(=O)c1sc(-n2cnc3ccc(C(F)(F)F)cc32)cc1OCc1ccccc1Br | 3.86 |
| CCc1nn2ncccc2c1-c1ccnc(NC2CC2)n1 | 3.93 |
| N#Cc1c(NC(=O)CN2CCOCC2)sc2c1CCCC2 | 3.34 |
| CN(C)CCOc1ccc(-c2nc(-c3ccncc3)c(-c3ccc4c(c3)CC/C4=N\O)[nH]2)cc1 | 2.25 |
| CCOc1ccc2c(-c3ccnc(Nc4cccc(C(F)(F)F)c4)n3)cnn2n1 | 3.46 |
| COc1cccc(-c2c[nH]c3c(N/N=C/c4ccncc4)ncnc23)c1 | -0.71 |
| c1cc(-c2cnn3nc(N4CCOCC4)ccc23)nc(NC2CC2)n1 | 5.12 |
| CNC(=O)c1cncc(/C=C/c2ccccc2Cl)c1 | 1.52 |
| c1ccc(-c2nc3n(c2-c2ccc4c(c2)OCO4)CCC3)nc1 | -0.01 |
| Fc1cccc(COc2ccc(Nc3ncnc4sc(-c5ccco5)cc34)cc2Cl)c1 | 3.11 |
| CC(C)(CO)CNC(=O)c1ccc2c(c1)/C(=N/Nc1ccc(S(N)(=O)=O)cc1)C(=O)N2 | 11 |

| Compound | inhibition [%] |
| --- | --- |
| COc1ccc(-c2cc(-c3c[nH]nc3-c3ccccn3)ccn2)cc1 | 5.54 |
| CC(=O)NCc1cccc(C#Cc2cncnc2Nc2ccc(OCc3cccc(F)c3)c(Cl)c2)c1 | 2.15 |
| COc1ccc(CNC(=O)c2ccc(-c3cc(-c4nnc(C)o4)ccc3C)cc2)cc1 | 6.39 |
| O=S(=O)(CCNCc1ccc(-c2ccc3ncnc(Nc4ccc(OCc5cccc(F)c5)c(Cl)c4)c3c2)o1)c1ccccc1 | 5.43 |
| Nc1nc(-c2cccc(Cl)c2)c(-c2ccc3ncccc3n2)s1 | 12.9 |
| CS(=O)(=O)CCNCc1ccc(-c2ccc3ncnc(Nc4ccc(OCc5ccccc5)c(C(F)(F)F)c4)c3c2)o1 | 3.88 |
| CCN(CC)S(=O)(=O)c1ccc(OC)c(Nc2ncc(-c3ccccc3)o2)c1 | -0.98 |
| CS(=O)(=O)CCNCc1coc(-c2ccc3ncnc(Nc4ccc(OCc5ccccc5)cc4)c3c2)c1 | 3.84 |
| CCN1CCC(CC(=O)Nc2n[nH]c3nnc(-c4cccc(F)c4F)cc23)CC1 | 1.72 |
| CN1CCC(n2cnc(-c3ccc(F)cc3)c2-c2ccnc(Nc3ccccc3)n2)CC1 | 3.21 |
| CCNC(=O)O[C@H]1CN[C@H](C#Cc2cc3ncnc(Nc4ccc(OCc5cccc(F)c5)c(Cl)c4)c3s2)C1 | -2.91 |
| Clc1ccc(-c2nn3ncccc3c2-c2ccnc(Nc3ccccc3)n2)cc1 | 0.18 |
| Cc1cccc2c1NC(=O)/C2=N\Nc1ccc(S(N)(=O)=O)cc1 | 3.05 |
| COc1cc(/C=N/Nc2ncnc3[nH]ncc23)ccc1O | 11.6 |
| COc1cccc(-n2ncc3c(N/N=C/c4ccc(F)cc4)ncnc32)c1 | 5.3 |
| COc1cc(N2CCN(C(C)C)CC2)ccc1Nc1nc(Nc2ccc(F)cc2C(N)=O)c2cc[nH]c2n1 | 95.4 |
